Experiments:
Test in all cases: log2 ratio of Biotin-Ahx-Ub-VS probe labelling (fragment/DMSO); higher = less target engagement (more negative = stronger competition), active = hit call of the paper (q ≤ 0.05, log2 ratio ≤ -1)
Settings in all cases: compound concentration: 200 uM; treatment time: 3 h
USP19 = target: T1, USP19 (UniProt O94966)
T1 sequence (whole entry): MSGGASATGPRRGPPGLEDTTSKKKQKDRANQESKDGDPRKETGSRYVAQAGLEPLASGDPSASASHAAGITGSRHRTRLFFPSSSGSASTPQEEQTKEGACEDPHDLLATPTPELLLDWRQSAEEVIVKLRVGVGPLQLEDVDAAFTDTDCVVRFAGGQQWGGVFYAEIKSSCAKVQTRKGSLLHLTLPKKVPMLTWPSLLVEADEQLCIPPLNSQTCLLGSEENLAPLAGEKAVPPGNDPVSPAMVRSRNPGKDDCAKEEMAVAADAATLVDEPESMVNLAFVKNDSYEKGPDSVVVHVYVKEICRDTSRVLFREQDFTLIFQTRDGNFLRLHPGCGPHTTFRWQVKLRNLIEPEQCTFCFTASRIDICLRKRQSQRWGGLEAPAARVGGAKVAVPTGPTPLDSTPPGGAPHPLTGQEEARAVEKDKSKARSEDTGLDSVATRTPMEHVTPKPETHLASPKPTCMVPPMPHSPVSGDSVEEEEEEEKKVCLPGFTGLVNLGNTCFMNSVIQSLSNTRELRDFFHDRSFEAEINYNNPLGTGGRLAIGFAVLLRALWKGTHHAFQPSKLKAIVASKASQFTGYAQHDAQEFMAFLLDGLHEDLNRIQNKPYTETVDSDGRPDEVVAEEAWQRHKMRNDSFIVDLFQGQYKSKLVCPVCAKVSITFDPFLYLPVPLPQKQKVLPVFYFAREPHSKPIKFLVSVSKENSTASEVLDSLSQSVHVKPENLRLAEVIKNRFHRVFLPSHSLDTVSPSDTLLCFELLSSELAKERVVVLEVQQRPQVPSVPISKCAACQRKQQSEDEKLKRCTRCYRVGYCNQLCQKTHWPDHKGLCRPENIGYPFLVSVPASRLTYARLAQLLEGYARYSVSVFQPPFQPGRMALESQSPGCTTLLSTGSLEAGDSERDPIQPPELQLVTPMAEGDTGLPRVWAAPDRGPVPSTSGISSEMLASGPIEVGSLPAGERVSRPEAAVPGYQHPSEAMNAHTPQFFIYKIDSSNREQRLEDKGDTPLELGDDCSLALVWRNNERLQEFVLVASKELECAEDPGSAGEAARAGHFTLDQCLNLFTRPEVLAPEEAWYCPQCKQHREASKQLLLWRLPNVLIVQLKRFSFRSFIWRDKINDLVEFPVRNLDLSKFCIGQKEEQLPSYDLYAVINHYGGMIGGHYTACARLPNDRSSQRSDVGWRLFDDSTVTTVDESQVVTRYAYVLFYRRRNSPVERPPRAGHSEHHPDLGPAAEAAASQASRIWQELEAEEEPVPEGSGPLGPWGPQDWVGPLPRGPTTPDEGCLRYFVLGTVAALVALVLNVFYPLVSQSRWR
Procedure, shortened: (§1)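 Average log2 ratios of fragment over vehicle were obtained by unpaired t-test from global-median-normalised Spectronaut label-free quantities. Proteins with ≥2 unique peptides were included. HEK293T lysate (495 µg per sample) was treated in triplicate with fragment at 200 µM or vehicle for 3 h, then with Biotin-Ahx-Ub-VS at 0.5 µM final for 1 h, and labelled DUBs were NeutrAvidin-enriched and run by diaPASEF LC-MS/MS.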

USP22 = target: T2, USP22 (UniProt Q9UPT9)
T2 sequence (whole entry): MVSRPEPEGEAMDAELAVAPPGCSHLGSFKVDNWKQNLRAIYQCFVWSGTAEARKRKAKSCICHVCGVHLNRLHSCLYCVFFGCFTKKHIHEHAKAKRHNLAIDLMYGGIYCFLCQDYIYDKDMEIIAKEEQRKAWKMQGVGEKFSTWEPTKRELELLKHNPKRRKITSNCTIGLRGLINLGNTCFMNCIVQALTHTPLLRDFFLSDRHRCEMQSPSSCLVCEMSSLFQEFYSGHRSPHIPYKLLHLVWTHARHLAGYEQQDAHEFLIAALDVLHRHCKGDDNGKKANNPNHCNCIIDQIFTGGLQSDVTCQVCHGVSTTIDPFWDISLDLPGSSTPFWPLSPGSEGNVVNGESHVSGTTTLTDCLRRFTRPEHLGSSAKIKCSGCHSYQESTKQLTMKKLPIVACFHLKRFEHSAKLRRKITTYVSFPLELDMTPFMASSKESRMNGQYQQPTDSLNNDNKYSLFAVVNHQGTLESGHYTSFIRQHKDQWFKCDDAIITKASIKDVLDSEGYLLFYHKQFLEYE
Procedure, shortened: as §1

USP24 = USP24 (UniProt Q9UPU5)
USP24, sequence (Q9UPU5 whole entry): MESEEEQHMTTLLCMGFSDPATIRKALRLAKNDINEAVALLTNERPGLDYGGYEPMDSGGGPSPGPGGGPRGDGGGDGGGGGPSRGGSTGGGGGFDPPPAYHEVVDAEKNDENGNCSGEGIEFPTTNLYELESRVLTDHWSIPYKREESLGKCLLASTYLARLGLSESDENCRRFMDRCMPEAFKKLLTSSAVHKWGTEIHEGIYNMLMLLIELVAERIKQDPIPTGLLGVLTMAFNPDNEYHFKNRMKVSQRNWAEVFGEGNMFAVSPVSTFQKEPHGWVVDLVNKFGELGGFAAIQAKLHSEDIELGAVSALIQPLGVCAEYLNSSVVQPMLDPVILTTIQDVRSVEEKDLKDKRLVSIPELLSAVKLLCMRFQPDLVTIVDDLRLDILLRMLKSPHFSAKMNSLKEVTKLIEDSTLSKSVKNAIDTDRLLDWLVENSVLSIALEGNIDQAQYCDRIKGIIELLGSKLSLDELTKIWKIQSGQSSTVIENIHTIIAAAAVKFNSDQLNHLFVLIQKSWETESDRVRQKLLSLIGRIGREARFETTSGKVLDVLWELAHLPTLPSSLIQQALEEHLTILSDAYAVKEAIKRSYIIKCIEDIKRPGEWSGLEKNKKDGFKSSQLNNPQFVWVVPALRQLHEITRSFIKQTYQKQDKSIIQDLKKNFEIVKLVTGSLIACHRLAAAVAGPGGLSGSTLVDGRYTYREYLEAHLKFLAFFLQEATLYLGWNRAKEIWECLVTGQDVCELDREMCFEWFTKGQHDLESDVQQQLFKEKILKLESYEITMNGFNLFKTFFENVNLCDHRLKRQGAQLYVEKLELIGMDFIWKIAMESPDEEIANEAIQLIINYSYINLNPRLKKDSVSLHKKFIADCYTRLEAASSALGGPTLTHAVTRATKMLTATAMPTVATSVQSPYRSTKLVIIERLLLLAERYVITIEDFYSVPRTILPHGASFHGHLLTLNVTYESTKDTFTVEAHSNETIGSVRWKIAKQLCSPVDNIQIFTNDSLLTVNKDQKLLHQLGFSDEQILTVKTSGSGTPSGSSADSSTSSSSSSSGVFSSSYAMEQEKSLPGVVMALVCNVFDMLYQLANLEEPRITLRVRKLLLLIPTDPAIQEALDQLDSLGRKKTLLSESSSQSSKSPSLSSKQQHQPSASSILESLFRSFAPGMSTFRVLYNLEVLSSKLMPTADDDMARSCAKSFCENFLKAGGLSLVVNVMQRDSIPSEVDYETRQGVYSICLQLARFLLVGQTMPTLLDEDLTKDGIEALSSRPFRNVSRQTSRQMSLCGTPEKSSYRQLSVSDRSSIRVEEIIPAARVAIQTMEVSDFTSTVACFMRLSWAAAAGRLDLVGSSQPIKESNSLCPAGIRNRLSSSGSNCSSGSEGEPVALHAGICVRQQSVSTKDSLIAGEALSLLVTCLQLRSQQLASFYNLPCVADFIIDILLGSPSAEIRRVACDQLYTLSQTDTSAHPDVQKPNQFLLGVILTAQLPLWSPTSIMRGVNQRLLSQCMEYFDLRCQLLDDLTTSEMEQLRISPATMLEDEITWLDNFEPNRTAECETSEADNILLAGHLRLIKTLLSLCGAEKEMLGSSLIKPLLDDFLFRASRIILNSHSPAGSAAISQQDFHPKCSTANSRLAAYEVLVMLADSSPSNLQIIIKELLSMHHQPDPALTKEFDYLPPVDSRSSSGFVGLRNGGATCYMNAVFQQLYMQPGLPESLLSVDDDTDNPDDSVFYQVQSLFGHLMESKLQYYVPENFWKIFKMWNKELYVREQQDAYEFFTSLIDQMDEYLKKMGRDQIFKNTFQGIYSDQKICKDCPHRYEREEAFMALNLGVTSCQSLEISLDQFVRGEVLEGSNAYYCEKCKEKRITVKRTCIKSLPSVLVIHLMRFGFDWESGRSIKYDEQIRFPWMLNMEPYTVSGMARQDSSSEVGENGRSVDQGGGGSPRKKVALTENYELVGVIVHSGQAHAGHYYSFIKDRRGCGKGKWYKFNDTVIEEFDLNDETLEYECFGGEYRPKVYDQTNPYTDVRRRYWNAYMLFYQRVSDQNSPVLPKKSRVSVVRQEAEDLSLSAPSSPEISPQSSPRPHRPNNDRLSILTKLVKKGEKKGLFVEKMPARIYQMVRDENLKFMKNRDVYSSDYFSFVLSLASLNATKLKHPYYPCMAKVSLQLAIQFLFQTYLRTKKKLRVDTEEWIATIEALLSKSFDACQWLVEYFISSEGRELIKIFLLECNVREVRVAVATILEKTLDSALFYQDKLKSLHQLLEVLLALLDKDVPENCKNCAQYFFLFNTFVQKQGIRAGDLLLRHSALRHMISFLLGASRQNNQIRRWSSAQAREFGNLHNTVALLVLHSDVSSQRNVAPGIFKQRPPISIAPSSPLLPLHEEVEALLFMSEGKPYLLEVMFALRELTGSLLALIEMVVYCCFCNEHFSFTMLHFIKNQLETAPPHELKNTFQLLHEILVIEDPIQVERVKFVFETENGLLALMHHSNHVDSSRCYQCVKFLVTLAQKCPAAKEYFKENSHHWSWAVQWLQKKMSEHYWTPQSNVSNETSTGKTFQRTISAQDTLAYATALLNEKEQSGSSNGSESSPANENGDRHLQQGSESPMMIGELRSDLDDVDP
Procedure, shortened: as §1

USP25 = target: T3, USP25 (UniProt Q9UHP3)
T3 sequence (whole entry): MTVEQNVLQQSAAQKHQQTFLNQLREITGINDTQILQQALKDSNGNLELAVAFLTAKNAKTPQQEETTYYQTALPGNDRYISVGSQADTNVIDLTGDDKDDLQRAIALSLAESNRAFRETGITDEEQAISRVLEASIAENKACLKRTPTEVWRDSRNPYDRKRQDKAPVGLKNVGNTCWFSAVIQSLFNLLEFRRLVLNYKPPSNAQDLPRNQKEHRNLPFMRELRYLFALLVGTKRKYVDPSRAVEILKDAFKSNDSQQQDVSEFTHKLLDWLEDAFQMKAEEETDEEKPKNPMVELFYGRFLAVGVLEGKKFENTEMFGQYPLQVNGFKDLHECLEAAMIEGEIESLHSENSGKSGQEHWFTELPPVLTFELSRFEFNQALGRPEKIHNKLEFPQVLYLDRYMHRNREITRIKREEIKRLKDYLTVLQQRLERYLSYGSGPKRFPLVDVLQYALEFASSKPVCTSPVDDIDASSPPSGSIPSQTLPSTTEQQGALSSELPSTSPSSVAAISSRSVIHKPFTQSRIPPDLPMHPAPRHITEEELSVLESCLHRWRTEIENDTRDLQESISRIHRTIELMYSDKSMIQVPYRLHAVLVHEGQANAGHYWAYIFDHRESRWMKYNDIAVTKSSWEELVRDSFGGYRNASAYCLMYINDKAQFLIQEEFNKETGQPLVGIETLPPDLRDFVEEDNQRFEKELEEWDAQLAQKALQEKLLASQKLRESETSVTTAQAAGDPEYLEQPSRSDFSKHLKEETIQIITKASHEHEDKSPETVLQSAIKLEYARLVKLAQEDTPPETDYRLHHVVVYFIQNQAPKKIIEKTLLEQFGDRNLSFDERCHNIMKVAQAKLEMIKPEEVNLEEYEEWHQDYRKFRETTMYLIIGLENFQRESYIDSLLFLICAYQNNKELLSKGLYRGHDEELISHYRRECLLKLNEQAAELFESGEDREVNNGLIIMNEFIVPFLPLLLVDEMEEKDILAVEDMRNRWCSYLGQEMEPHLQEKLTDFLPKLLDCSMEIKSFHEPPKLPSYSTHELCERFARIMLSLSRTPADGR
Procedure, shortened: as §1

USP28 = target: T4, USP28 (UniProt Q96RU2)
T4 sequence (whole entry): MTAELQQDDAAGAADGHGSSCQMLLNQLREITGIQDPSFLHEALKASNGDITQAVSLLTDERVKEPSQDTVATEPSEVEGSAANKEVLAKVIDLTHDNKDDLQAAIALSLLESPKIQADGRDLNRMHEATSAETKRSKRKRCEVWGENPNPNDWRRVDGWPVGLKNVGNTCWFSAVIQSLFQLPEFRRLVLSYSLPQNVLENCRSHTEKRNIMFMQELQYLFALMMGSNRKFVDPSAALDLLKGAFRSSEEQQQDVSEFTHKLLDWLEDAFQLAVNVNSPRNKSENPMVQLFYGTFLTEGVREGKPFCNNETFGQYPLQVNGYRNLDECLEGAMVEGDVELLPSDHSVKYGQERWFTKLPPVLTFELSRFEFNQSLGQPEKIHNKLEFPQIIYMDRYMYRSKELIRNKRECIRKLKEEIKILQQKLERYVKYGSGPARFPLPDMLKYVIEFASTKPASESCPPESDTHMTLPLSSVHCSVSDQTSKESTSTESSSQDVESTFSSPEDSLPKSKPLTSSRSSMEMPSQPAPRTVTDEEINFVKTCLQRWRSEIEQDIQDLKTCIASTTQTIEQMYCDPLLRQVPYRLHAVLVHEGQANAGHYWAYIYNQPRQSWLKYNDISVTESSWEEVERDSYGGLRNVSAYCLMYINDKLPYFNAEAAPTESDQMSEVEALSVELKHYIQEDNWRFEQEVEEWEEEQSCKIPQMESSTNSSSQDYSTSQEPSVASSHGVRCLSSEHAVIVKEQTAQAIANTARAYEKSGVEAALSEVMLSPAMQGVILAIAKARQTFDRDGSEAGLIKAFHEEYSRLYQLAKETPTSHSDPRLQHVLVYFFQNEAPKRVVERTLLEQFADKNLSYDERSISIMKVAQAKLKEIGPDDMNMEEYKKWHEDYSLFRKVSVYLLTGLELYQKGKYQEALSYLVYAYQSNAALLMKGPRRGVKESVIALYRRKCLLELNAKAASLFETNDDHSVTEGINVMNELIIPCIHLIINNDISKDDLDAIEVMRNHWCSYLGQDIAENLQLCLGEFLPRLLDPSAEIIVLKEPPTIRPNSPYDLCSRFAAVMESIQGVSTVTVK
Procedure, shortened: as §1

Measured: log2 ratio of Biotin-Ahx-Ub-VS probe labelling

Cc1nc(CN2CCN(C(=O)CCl)CC2)cs1
inactive: USP19 -0.347 | USP22 -0.169 | USP24 -0.513 | USP25 -0.212 | USP28 -0.543
